The list is not random: actives were taken first. Their share in the collection is about 4.7%.
D1 potentiator – Potentiators of Human D1 Dopamine Receptor: qHTS. D(1A) dopamine receptor (Homo sapiens), P21728. HEK293 TREx D1 cells, calcium flux, dopamine EC20 potentiation. potentiation, % at 10 µM. 360,000 tested, 0.036% active. AID 504651, 2011; in the data active means potentiation above about 30%
TRHR PAM – qHTS for Small Molecule Agonists and Allosteric Enhancers of Human TRH Receptor: Primary Screen for Enhancers; TRHR cells, fluo-8 calcium fluorescence, EC20 TRH enhancement; 360,000 tested, 0.66% active; Thyrotropin-releasing hormone receptor (Homo sapiens), P34981; enhancement, % at 2 µM; in the data active means enhancement above about 30%
Target sequence (P34981 whole entry, looked up): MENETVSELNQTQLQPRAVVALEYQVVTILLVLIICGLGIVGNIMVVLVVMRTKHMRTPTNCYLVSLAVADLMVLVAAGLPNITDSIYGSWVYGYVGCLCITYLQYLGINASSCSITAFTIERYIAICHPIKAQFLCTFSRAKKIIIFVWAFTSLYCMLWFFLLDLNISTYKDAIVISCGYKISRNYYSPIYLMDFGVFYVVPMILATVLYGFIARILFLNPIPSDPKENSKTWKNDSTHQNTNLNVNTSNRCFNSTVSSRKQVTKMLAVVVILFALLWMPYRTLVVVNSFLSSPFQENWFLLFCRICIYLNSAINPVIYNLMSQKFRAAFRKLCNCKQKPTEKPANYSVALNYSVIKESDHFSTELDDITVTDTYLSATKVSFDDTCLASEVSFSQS
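Enhancer read-out: after compound pinning and an initial kinetic agonist-mode read, an EC20 of TRH (10 nM final) was injected and fluo-8 calcium signal (Ex 480/Em 530) followed at 1 s/cycle for 100 cycles in TRHR-expressing cells.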
D1 agonist – Allosteric Agonists of the Human D1 Dopamine Receptor: qHTS; D(1A) dopamine receptor (Homo sapiens), P21728; HEK293 T-REx D1 cells, calcium flux, agonist mode; activation, % at 2 µM; 360,000 tested, 1% active; AID 504660, 2011
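Inducible HEK293 T-REx D1 cells, force-coupled to calcium signalling, were plated at 4000 cells/well with tetracycline and held overnight at 30 C. After no-wash calcium dye loading, compound-evoked calcium rise over 180 s flagged agonists.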
TRHR ag – qHTS for Small Molecule Agonists and Allosteric Enhancers of Human TRH Receptor: Primary Screen for Agonists. activation, % at 2 µM. TRHR cells, calcium flux fluo-8, FDSS agonist mode. 360,000 tested, 0.18% active
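TRHR-expressing cells loaded with fluo-8 calcium dye; 23 nL library compound pin-transferred, kinetic FDSS fluorescence (Ex 480/Em 530) recorded about 180 s for agonist-induced calcium release, before a 10 nM TRH EC20 addition for potentiator mode.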
D1 antag – Antagonist of Human D 1 Dopamine Receptor: qHTS. D(1A) dopamine receptor (Homo sapiens), P21728. HEK293 TREx D1 cells, calcium flux, dopamine EC80; hits give low values. activity change, negative = inhibition, % at 10 µM. 360,000 tested, 3.2% active; in the data active means activity change below about -30%
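After overnight tetracycline induction at 30 C, force-coupled D1 HEK293 cells took up a no-wash calcium dye at room temperature. Compounds were added and monitored 180 s, and the response to EC80 dopamine was then recorded.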
Of the large screens only hits and unclear results are named; the others gave an inactive call. Unless noted, no stated cut-off is given here; in the data, active means activation above about 30%; inactive means the rest.

COc1ccc(C2=NC(C)(C)N(CC(=O)Nc3cccc(C)c3)C2=O)cc1	none
Cc1cccc(N2CCN(C(=O)c3ccccn3)CC2C)c1 (centres undefined)	none
Clc1ccc2c(c1)CNc1c(ncnc1N1CCOCC1)O2	D1 antag -43
COc1ccccc1Cc1nc2ccccc2nc1SCC(=O)N(C)c1ccc(F)cc1	none
Cc1cc(OCC(=O)NCc2ccncc2)c2c(C)cc(=O)oc2c1	none
COCCCNC(=O)c1cc(=O)n(Cc2ccc(Cl)cc2)c2ccccc12	D1 antag -31
Cc1ccc(C(=O)NCCc2ccncc2)cc1	D1 antag -36
Cc1cc(-n2c(C)nc3ccccc3c2=O)ccc1NC(=O)c1cccc([N+](=O)[O-])c1C	none (no result: D1 antag)
C[C@@H](NC(=O)c1nc[nH]c1C(=O)NCC(=O)OCc1ccccc1)c1ccccc1	TRHR PAM 30
NS(=O)(=O)c1ccc(NC(=O)c2cccc3ccccc23)cc1	D1 antag -36
Cc1ccccc1Nc1nc(N)nc(-c2oc3ccccc3c2C)n1	TRHR PAM 34.8
NC1=NC(=O)/C(=C/c2ccsc2)S1	D1 antag -33
O=C(Nc1ccc(Cl)c(C(F)(F)F)c1)c1ccco1	none
CC(=O)c1ccc(N2CCN(C(=O)c3nn(Cc4ccccc4)c(=O)c4ccccc34)CC2)cc1	D1 antag -44.9
COCCCNC(=O)c1c(NC(=O)c2nc(S(C)(=O)=O)ncc2Cl)sc2c1CCCC2	none
CCOC(=O)Cn1cc(/C=C(/C#N)C(=O)NC(C)C)c2ccccc21	D1 antag -33
CN(C)CCCNCCCCNC(=O)/C=N/O	none
CCOc1ccc(NC(=O)CN(C)C(=O)CCCn2c(=O)oc3ccccc32)cc1OCC	TRHR PAM 38
N#Cc1ccc(C(=O)NCc2ccc3c(c2)CCN3C(=O)c2ccc(F)cc2)cc1	D1 antag -33
COc1ccc(-c2nnc(SCC(=O)Nc3ccc(C(C)=O)cc3)nc2-c2ccc(OC)cc2)cc1	D1 antag -70
Clc1ccc2c(N3CCOCC3)ccnc2c1	none
Oc1c(C=C2N=c3ccccc3=N2)sc(=S)n1-c1ccc(F)cc1	none
COc1cc(N2CCCC2)c(OC)cc1/C=c1/sc2nc3ccccc3n2c1=O	D1 agonist 46.6
Cc1ccccc1CC(=O)OCC(=O)Nc1ccc(C)c(S(=O)(=O)N2CCCCC2)c1	D1 agonist 78.7, D1 antag -34.5 (no result: D1 potentiator)
CCCNC(=O)C1CC(=O)N(c2ccc(OCc3ccc(Cl)cc3)cc2)C1 (centres undefined)	none
Cc1nc(Nc2ccc(Cl)cc2Cl)sc1C(=O)Nc1ccccc1	none
O=C(CNC(=O)Cc1cccc2ccccc12)NCc1ccccc1F	none
Cc1cc(N2CCN(c3nc4ccccc4s3)CC2)n2ncnc2n1	D1 antag -32
COc1cc(Cl)c(C)cc1NC(=O)NC1COc2ccccc2C1 (centres undefined)	none
COC(=O)c1c(-c2ccc(OC)c(OC)c2)csc1N	D1 antag -33.6
Cc1c(-c2cccc(NC(=O)c3ccc(F)c(F)c3)c2)nc2ncccn12	D1 antag -36.4
COc1ccc(CCNC(=O)CSc2nc(-c3ccc(F)cc3)cc(C(F)(F)F)n2)cc1OC	none
CCOc1ccc(C(=O)Nc2cccc(NC(=O)c3ccco3)c2)cc1Cl	none
Clc1ccccc1Cn1cccc1C1=NC(Cc2ccccc2)CO1 (centres undefined)	none
COc1ccc(NC(=O)/C(C#N)=C/c2ccc(Br)o2)cc1	none
O=C1c2cccc3cc([N+](=O)[O-])cc(c23)C(=O)N1CCN1CCCC1	none
CN1CCN(c2ncc3c(n2)CCN(Cc2ccccc2Cl)C3)CC1	none
Cc1ccc(Sc2c(C)nn(C(=O)c3ccc(Cl)cc3)c2C)cc1	none
O=C(NCc1ccccc1)c1ccc(-c2ccccc2C(F)(F)F)o1	none
CCOCCCNC(=S)N1CCN(c2nc(-c3ccc(F)cc3)cs2)CC1	D1 antag -31.5
N#Cc1ccccc1NC(=O)CSc1ncn[nH]1	D1 antag -34.9
COc1ccccc1NC(=O)c1cc2c(n(-c3ccc(C)cc3)c1=O)CC(C)(C)CC2=O	D1 antag -31
Cc1ccc(CNC(=O)Cn2ccn(-c3cc(C)cc(C)c3)c(=O)c2=O)cc1	none
O=C(CSCc1ccc(F)cc1)N1CCc2c([nH]c3ccccc23)C1c1ccc(Cl)cc1 (centres undefined)	D1 antag -31
Cc1nn(CC(=O)Nc2cc(F)ccc2F)c(=O)c2cccn12	none
CCn1nc(C)c(Br)c1-c1nc(CS(=O)(=O)c2ccsc2)no1	TRHR PAM 37.1
CCc1ccc(C2=CC(c3c(F)cccc3Cl)n3c(nc4ccccc43)N2)cc1 (centres undefined)	D1 agonist 39.0
O=C(c1ccc(O)cc1)c1ccc(O)cc1O	none
O=C(NCCc1ccc(Cl)cc1)c1cc(-c2ccncc2)nc2ccccc12	none
O=S(=O)(c1cccc(-c2nnc3n2CCCCC3)c1)N1CCCC1	TRHR PAM 34
CCN(C(=O)c1ccc2c(=O)n3c(nc2c1)CCCCC3)c1cc(C)ccc1C	D1 antag -52
O=[N+]([O-])c1cc(CSC2=NCCN2)ccc1O	D1 antag -55
O=C1CC(N2CCN(c3ccc(Cl)c(Cl)c3)CC2)C(=O)N1 (centres undefined)	D1 agonist 32
O=[N+]([O-])c1ccc(C(O)C[n+]2ccccc2)cc1 (centres undefined)	none
COc1cc(/C=C(/C#N)C(=O)NCc2ccccc2)cc(OC)c1OC	none
Nc1[nH]n2c(=O)c3c(nc2c1N=Nc1ccccc1)CCCC3	none
COc1ccc(NS(=O)(=O)c2ccc(S(=O)(=O)N3CCOCC3)cc2)cc1	D1 agonist 34, D1 antag -33
CC(C)CN(C(=O)C1CCCC1)C1CCS(=O)(=O)C1 (centres undefined)	none
Cc1[nH]c(C)c(S(=O)(=O)N2CCN(c3ccc(Cl)cc3)CC2)c1C(=O)N1CCCC1	D1 antag -33.7

Compound activity (PubChem)
